In PubChem BioAssay:
For part of these data: Entries with a potency or affinity are not part of this list. Calls of active or inactive are those of the source.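 The calls were made as follows, unless noted: active = compound raising the membrane signal above positive-control mean plus 3 SD in both repeats, and a primary screen hit; inactive = the rest.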

Assays:
[1] = system: TRPC4 beta (transient receptor potential cation channel C4), mouse; test: TRPC4 cation channel opening, retest – cell-based, Fluo4 calcium, HEK293 TRPC4beta/mu-opioid, duplicates, 10 µM, confirmation (AID 2426;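 active = fluorescence ratio normalized to control raised more than 50% in primary screen plus both repeat runs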); settings: Fluo4 calcium fluorescence, at 10 µM; hits give high values
[2] = system: transient receptor potential cation channel C4 beta (TRPC4), mouse; test: TRPC4 cation channel opening, second retest – cell-based, second round, Fluo4, HEK293 TRPC4beta/mu-opioid, 1 µM, confirmation (AID 2461;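 active = primary screen active and over 50% activation in each of two duplicate runs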); settings: Fluo4 calcium fluorescence, at 1 µM; hits give high values
[3] = system: TRPC4 (transient receptor potential cation channel C4 beta), mouse; test: potentiation of DAMGO EC20 TRPC4 response – cell-based, second round, Fluo-4, HEK293 TRPC4beta/mu-opioid, 1 µM, confirmation (AID 2554;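 active = primary screen hit whose fluorescence ratio, in both repeats, exceeds the weak agonist control mean by 3 SD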); settings: DAMGO EC20, Fluo-4 calcium flux, at 1 µM; hits give high values
[4] = system: TRPC4 beta (transient receptor potential cation channel C4), mouse; test: potentiation of DAMGO EC20 TRPC4 response – cell-based, Fluo-4, HEK293 TRPC4beta/mu-opioid, confirmation (AID 2555;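 active = primary screen hit whose calcium fluorescence ratio, in both repeats, exceeds the weak agonist control mean by 3 SD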); settings: DAMGO EC20, Fluo-4 calcium flux, at 10 µM; hits give high values
[5] = molecular target: Short transient receptor potential channel 4 (Mus musculus) (UniProt Q9QUQ5); test: blockers of DAMGO-evoked TRPC4 calcium flux – cell-based, Fluo4, HEK293 TRPC4beta/mu-opioid, confirmation (AID 2636;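 active = calcium signal cut by more than 3 SD below the full-agonist control yet still positive, in both repeats and the earlier primary screen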); settings: at 10 µM; hits give high values
Short transient receptor potential channel 4 (Mus musculus), sequence (Q9QUQ5 whole entry, looked up): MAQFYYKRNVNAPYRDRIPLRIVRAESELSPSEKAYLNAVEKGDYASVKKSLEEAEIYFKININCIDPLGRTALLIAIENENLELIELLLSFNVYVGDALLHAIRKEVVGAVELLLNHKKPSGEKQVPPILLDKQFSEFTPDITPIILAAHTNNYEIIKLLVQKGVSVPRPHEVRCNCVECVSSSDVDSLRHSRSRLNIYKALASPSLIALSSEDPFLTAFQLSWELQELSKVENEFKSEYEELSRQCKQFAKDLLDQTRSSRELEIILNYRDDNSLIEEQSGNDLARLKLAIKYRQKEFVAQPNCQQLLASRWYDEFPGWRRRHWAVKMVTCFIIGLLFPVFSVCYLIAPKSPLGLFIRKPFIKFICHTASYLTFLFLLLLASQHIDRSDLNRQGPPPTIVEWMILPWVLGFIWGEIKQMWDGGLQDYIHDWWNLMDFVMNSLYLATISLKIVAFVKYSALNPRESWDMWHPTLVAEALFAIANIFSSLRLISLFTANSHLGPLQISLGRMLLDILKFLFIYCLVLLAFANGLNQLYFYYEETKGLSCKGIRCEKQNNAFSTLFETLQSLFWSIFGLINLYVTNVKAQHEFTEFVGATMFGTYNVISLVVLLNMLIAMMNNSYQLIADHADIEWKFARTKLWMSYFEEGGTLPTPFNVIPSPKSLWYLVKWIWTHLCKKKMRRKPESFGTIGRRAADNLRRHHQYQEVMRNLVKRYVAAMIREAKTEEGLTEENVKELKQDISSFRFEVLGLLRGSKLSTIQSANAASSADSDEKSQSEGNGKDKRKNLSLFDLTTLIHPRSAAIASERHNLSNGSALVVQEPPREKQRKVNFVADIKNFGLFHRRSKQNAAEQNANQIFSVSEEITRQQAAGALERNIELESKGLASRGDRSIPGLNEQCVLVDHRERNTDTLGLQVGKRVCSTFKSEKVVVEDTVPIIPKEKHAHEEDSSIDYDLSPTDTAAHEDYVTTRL

[6] = molecular target: Short transient receptor potential channel 4 (Mus musculus) (UniProt Q9QUQ5); test: blockers of DAMGO-evoked TRPC4 calcium flux – cell-based, second round, Fluo4, HEK293 TRPC4beta/mu-opioid, 1 µM, confirmation (AID 2637;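 active = calcium signal ratio cut to more than 3 SD under the fully stimulated control mean yet still positive, in both repeats and the primary screen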;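 as to inhibition: percent of integrated ratio relative to wells lacking test compound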); settings: at 1 µM; hits give high values
[7] = molecular target: Short transient receptor potential channel 4 (Mus musculus) (UniProt Q9QUQ5); test: calcium entry via TRPC4 opening agents – cell-based, HEK293 TRPC4/mu-opioid, Fluo-4 calcium, dose response (AID 434937;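 active = primary screen activator hit with a dose response curve and TRPC4 channel activation at any tested dose; inactive = no activation, no dose response, or not a primary hit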)
[8] = molecular target: Short transient receptor potential channel 4 (Mus musculus) (UniProt Q9QUQ5); test: potentiation of DAMGO-evoked TRPC4 calcium signal – cell-based, HEK293 TRPC4/mu-opioid, Fluo-4 calcium, EC20 DAMGO, dose response (AID 434941;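 active = earlier screen potentiator hit that boosts the TRPC4 ion channel at some dose, with a dose response; inactive = no potentiation, no dose response, or not a prior hit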;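 also: calcium entry triggered by an EC20 dose of DAMGO at the co-expressed mu-opioid receptor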)
[9] = molecular target: Short transient receptor potential channel 6 (Mus musculus) (UniProt Q61143); test: TRPC6 blockade by TRPC4 inhibitor hits – cell-based, HEK293, membrane potential dye, duplicate, selectivity assay for TRPC4 inhibitor project, confirmation (AID 434948;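 active = active in primary screen and both duplicates, each dropping signal beyond three positive-control SD with fluorescence still positive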); settings: HEK293 TRPC6, membrane potential dye fluorescence, at 10 µM, stimulated with maximal-effect acetylcholine; hits give high values
Short transient receptor potential channel 6 (Mus musculus), sequence (Q61143 whole entry, looked up): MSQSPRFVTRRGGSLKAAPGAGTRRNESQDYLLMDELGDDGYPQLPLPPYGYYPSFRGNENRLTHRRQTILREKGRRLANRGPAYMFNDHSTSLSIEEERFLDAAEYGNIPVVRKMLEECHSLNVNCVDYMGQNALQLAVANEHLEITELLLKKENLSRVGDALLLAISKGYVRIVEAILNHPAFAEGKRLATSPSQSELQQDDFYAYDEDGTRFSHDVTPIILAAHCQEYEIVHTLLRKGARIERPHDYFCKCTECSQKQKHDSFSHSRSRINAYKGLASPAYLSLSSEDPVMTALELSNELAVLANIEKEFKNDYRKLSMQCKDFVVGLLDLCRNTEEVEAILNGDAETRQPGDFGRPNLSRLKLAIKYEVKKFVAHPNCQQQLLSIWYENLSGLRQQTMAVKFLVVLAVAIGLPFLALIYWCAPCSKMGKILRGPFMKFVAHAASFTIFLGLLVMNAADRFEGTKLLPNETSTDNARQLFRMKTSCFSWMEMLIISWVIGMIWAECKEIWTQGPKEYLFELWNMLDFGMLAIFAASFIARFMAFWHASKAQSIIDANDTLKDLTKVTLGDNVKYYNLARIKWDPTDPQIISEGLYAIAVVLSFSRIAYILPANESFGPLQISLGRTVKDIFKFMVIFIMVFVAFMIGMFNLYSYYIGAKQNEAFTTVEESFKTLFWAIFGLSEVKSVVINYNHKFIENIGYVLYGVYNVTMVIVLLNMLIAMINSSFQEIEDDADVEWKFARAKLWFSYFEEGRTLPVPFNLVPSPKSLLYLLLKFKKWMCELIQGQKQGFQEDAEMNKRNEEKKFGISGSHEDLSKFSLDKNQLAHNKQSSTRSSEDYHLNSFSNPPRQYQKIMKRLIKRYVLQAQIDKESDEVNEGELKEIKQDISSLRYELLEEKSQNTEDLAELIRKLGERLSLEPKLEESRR

[10] = molecular target: Short transient receptor potential channel 6 (Mus musculus) (UniProt Q61143); test: TRPC6 opening by TRPC4 activator hits – cell-based, HEK293, membrane potential dye, duplicate, selectivity assay for TRPC4 activator project, confirmation (AID 434950;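 active = membrane potential signal rise above negative control mean plus 3 SD in both duplicates, also active in the earlier TRPC4 screen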); settings: HEK293 TRPC6, membrane potential fluorescence, at 10 µM; activation: hits give high values; outcome: activation
[11] = molecular target: Short transient receptor potential channel 6 (Mus musculus) (UniProt Q61143); test: positive modulators of mouse TRPC6 channel – HEK293 cells, membrane potential dye, duplicate, selectivity assay for TRPC4 potentiator project, confirmation (AID 434952); settings: HEK293 TRPC6, membrane potential dye fluorescence, at 10 µM, maximal acetylcholine added after compound; hits give high values
[12] = molecular target: Short transient receptor potential channel 4 (Mus musculus) (UniProt Q9QUQ5); test: calcium flux activators in TRPC4/5HT1a cells, counter-screen for TRPC4 activator project, cell-based, second counter screen, HEK293 TRPC4/5HT1a, Fluo-4 (AID 434977;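 active = calcium signal rise above buffer-control mean plus 5 SD in both duplicates, and also a hit in the primary screen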); settings: Fluo-4 calcium flux, at 10 µM; hits give high values
[13] = serotonin-gated TRPC4 signal block – cell-based, second counter screen, HEK293 TRPC4/5HT1a, Fluo-4, counter-screen for TRPC4 inhibitor project, confirmation (AID 434978;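 active = primary screen active whose calcium signal fell more than 3 SD beyond the full-serotonin control mean in both duplicate plates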;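 as to outcome: serotonin given first at submaximal then at maximal dose after compound preincubation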); settings: Fluo-4 calcium flux, at 10 µM, serotonin added to trigger calcium flux; hits give high values
[14] = system: TRPC4 (mouse), co-expressed with 5HT1a in HEK293; test: enhancement of serotonin-evoked TRPC4 response – cell-based, second counter screen, HEK293 TRPC4/5HT1a, Fluo-4, counter-screen for TRPC4 potentiator project, confirmation (AID 434979;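 active = signal rise over 3 SD above mean of control wells given weak agonist, in both repeats and first screen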); settings: Fluo-4 calcium flux, at 10 µM, serotonin added at its EC20 dose; hits give high values
[15] = nonspecific calcium rise without TRPC4 – cell-based, HEK293 mu-opioid receptor line, counter-screen for TRPC4 activator project, confirmation (AID 449723;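 active = hit in primary screen, with calcium signal over 5 SD above buffer well mean in both duplicates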;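 also: counter screen cells carry the mu-opioid receptor alone and lack TRPC4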); settings: HEK293 mu-opioid cells, Fluo-4 calcium fluorescence, at 10 µM; hits give high values
[16] = nonspecific potentiation of DAMGO calcium response – cell-based, HEK293 mu-opioid receptor line, counter-screen for TRPC4 allosteric potentiator project, confirmation (AID 449724;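 active = calcium signal rise more than 3 SD above the low-dose agonist control mean, in both duplicate plates and the primary screen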); settings: HEK293 mu-opioid receptor cells, Fluo-4 calcium flux, at 10 µM, compound added before EC20 DAMGO stimulus; hits give high values

Structure (SMILES): O=C(COC(=O)c1c(Cl)cccc1Cl)Nc1ccccc1Br
- outcome [1]: inactive
- outcome [2]: inactive
- outcome [3]: inactive
- outcome [4]: inactive
- inhibition [5]: 71% (active)
- outcome [6]: inactive
- outcome [7]: inactive
- outcome [8]: inactive
- outcome [9]: inactive
- outcome [10]: inactive
- outcome [11]: inactive
- outcome [12]: inactive
- inhibition [13]: 29.5% (active)
- outcome [14]: inactive
- outcome [15]: inactive
- outcome [16]: inactive

Structure (SMILES): O=C(Nc1ccccc1)N1CCN2C(=O)c3ccccc3C12c1ccccc1 (stereo not given)
- outcome [1]: inactive
- outcome [2]: inactive
- outcome [3]: inactive
- outcome [4]: inactive
- inhibition [5]: 85% (active)
- inhibition [6]: 62% (active)
- outcome [7]: inactive
- outcome [8]: inactive
- outcome [9]: inactive
- outcome [10]: inactive
- outcome [11]: inactive
- outcome [12]: inactive
- outcome [13]: inactive
- outcome [14]: inactive
- outcome [15]: inactive
- outcome [16]: inactive

Structure (SMILES): Cc1nc2ccccc2n1Cc1ccc(Br)cc1
- outcome [1]: inactive
- outcome [2]: inactive
- outcome [3]: inactive
- outcome [4]: inactive
- inhibition [5]: 96% (active)
- inhibition [6]: 74% (active)
- outcome [7]: inactive
- outcome [8]: inactive
- outcome [9]: inactive
- outcome [10]: inactive
- outcome [11]: inactive
- outcome [12]: inactive
- inhibition [13]: 9.19% (active)
- outcome [14]: inactive
- outcome [15]: inactive
- outcome [16]: inactive

Structure (SMILES): Cc1ccc(-c2c[n+](Cc3cccc(Cl)c3)c3n2CCC3)cc1
- outcome [1]: inactive
- outcome [2]: inactive
- outcome [3]: inactive
- outcome [4]: inactive
- inhibition [5]: 93% (active)
- inhibition [6]: 76% (active)
- outcome [7]: inactive
- outcome [8]: inactive
- outcome [9]: inactive
- outcome [10]: inactive
- outcome [11]: inactive
- outcome [12]: inactive
- inhibition [13]: 14.8% (active)
- outcome [14]: inactive
- outcome [15]: inactive
- outcome [16]: inactive

Structure (SMILES): O=C(CN1CCCCCC1)N1c2ccccc2Sc2ccccc21
- outcome [1]: inactive
- outcome [2]: inactive
- outcome [3]: inactive
- outcome [4]: inactive
- inhibition [5]: 79% (active)
- inhibition [6]: 56% (active)
- outcome [7]: inactive
- outcome [8]: inactive
- inhibition [9]: 21% (active)
- outcome [10]: inactive
- outcome [11]: inactive
- outcome [12]: inactive
- inhibition [13]: 29.7% (active)
- outcome [14]: inactive
- outcome [15]: inactive
- outcome [16]: inactive

Structure (SMILES): COc1cccc(Cn2c(Oc3ccccc3)nc3c2c(=O)n(C)c(=O)n3C)c1
- outcome [1]: inactive
- outcome [2]: inactive
- outcome [3]: inactive
- outcome [4]: inactive
- inhibition [5]: 81% (active)
- inhibition [6]: 43% (active)
- outcome [7]: inactive
- outcome [8]: inactive
- outcome [9]: inactive
- outcome [10]: inactive
- outcome [11]: inactive
- outcome [12]: inactive
- inhibition [13]: 40.4% (active)
- outcome [14]: inactive
- outcome [15]: inactive
- outcome [16]: inactive

Structure (SMILES): CCOC(=O)c1c(NC(=O)C2CCCCC2C(=O)O)sc2c1CCCCC2 (stereo not given)
- outcome [1]: inactive
- outcome [2]: inactive
- outcome [3]: inactive
- outcome [4]: inactive
- inhibition [5]: 80% (active)
- outcome [6]: inactive
- outcome [7]: inactive
- outcome [8]: inactive
- outcome [9]: inactive
- outcome [10]: inactive
- outcome [11]: inactive
- outcome [12]: inactive
- inhibition [13]: 42.6% (active)
- outcome [14]: inactive
- outcome [15]: inactive
- outcome [16]: inactive

Structure (SMILES): CCOC(=O)C1(Cc2cccc(OC)c2)CCN(Cc2cccc(O)c2)CC1
- outcome [1]: inactive
- outcome [2]: inactive
- outcome [3]: inactive
- outcome [4]: inactive
- inhibition [5]: 84% (active)
- inhibition [6]: 43% (active)
- outcome [7]: inactive
- outcome [8]: inactive
- outcome [9]: inactive
- outcome [10]: inactive
- outcome [11]: inactive
- outcome [12]: inactive
- outcome [13]: inactive
- outcome [14]: inactive
- outcome [15]: inactive
- outcome [16]: inactive

Structure (SMILES): CCCn1c(NC(=O)c2ccc(Cl)c(S(=O)(=O)N3CCCC3)c2)nc2ccccc21
- outcome [1]: inactive
- outcome [2]: inactive
- potentiation [3]: 10% (active)
- potentiation [4]: 24% (active)
- inhibition [5]: 69% (active)
- outcome [6]: inactive
- outcome [7]: inactive
- outcome [8]: inactive
- outcome [9]: inactive
- outcome [10]: inactive
- outcome [11]: inactive
- outcome [12]: inactive
- outcome [13]: inactive
- potentiation [14]: 6.75% (active)
- outcome [15]: inactive
- outcome [16]: inactive

Structure (SMILES): OCC1(Cc2ccc(Cl)cc2)CCN(Cc2ccccc2F)CC1
- outcome [1]: inactive
- outcome [2]: inactive
- outcome [3]: inactive
- outcome [4]: inactive
- inhibition [5]: 89% (active)
- inhibition [6]: 38% (active)
- outcome [7]: inactive
- outcome [8]: inactive
- outcome [9]: inactive
- outcome [10]: inactive
- outcome [11]: inactive
- outcome [12]: inactive
- inhibition [13]: 27.9% (active)
- outcome [14]: inactive
- outcome [15]: inactive
- outcome [16]: inactive

Structure (SMILES): CCc1ccc2nc(N=C(N)N)nc(C)c2c1
- outcome [1]: inactive
- outcome [2]: inactive
- outcome [3]: inactive
- outcome [4]: inactive
- inhibition [5]: 93% (active)
- outcome [6]: inactive
- outcome [7]: inactive
- outcome [8]: inactive
- outcome [9]: inactive
- outcome [10]: inactive
- outcome [11]: inactive
- outcome [12]: inactive
- outcome [13]: inactive
- outcome [14]: inactive
- outcome [15]: inactive
- outcome [16]: inactive

Structure (SMILES): COCCn1c(SCc2cccc([N+](=O)[O-])c2)nc2ccccc2c1=O
- outcome [1]: inactive
- outcome [2]: inactive
- outcome [3]: inactive
- outcome [4]: inactive
- inhibition [5]: 94% (active)
- inhibition [6]: 45% (active)
- outcome [7]: inactive
- outcome [8]: inactive
- outcome [9]: inactive
- outcome [10]: inactive
- outcome [11]: inactive
- outcome [12]: inactive
- inhibition [13]: 20.4% (active)
- outcome [14]: inactive
- outcome [15]: inactive
- outcome [16]: inactive

Structure (SMILES): CN(C)CCCN(C(=O)c1ccc(S(=O)(=O)N2CCCC2)cc1)c1nc2c(F)cc(F)cc2s1
- outcome [1]: inactive
- outcome [2]: inactive
- outcome [3]: inactive
- outcome [4]: inactive
- inhibition [5]: 68% (active)
- outcome [6]: inactive
- outcome [7]: inactive
- outcome [8]: inactive
- outcome [9]: inactive
- outcome [10]: inactive
- outcome [11]: inactive
- outcome [12]: inactive
- outcome [13]: inactive
- outcome [14]: inactive
- outcome [15]: inactive
- outcome [16]: inactive

Structure (SMILES): NC(=O)c1nsc(C(=O)N(Cc2ccc(F)cc2)C(C(=O)NCC2CCCO2)c2ccc(O)cc2)c1N (stereo not given)
- outcome [1]: inactive
- outcome [2]: inactive
- outcome [3]: inactive
- outcome [4]: inactive
- inhibition [5]: 77% (active)
- outcome [6]: inactive
- outcome [7]: inactive
- outcome [8]: inactive
- outcome [9]: inactive
- outcome [10]: inactive
- outcome [11]: inactive
- outcome [12]: inactive
- inhibition [13]: 25.6% (active)
- outcome [14]: inactive
- outcome [15]: inactive
- outcome [16]: inactive

Structure (SMILES): Nc1cc(=O)nc(SCC(=O)N2CCN(c3ccccc3)CC2)n1-c1ccc(F)cc1
- outcome [1]: inactive
- outcome [2]: inactive
- outcome [3]: inactive
- outcome [4]: inactive
- inhibition [5]: 95% (active)
- inhibition [6]: 45% (active)
- outcome [7]: inactive
- outcome [8]: inactive
- outcome [9]: inactive
- outcome [10]: inactive
- outcome [11]: inactive
- outcome [12]: inactive
- inhibition [13]: 43.7% (active)
- outcome [14]: inactive
- outcome [15]: inactive
- outcome [16]: inactive
